# Data taken from ChEMBL document CHEMBL3988442, “University of Dundee, Small-Polar-MMV Screening Library” (2021).
# Experiments:
# [1] = target: T1, Aspartate--tRNA(Asp/Asn) ligase (Mycobacterium tuberculosis (strain ATCC 25618 / H37Rv)) (UniProt P9WFW3); assay: Assay for Asp RNA synthetase-1 from Mycobacterium tuberculosis; format: functional; design: scale not given: direction of the effect not stated beside the values; settings: 30 µM; further: in the data most compounds retested in dose-response had high values
# T1 sequence (whole entry): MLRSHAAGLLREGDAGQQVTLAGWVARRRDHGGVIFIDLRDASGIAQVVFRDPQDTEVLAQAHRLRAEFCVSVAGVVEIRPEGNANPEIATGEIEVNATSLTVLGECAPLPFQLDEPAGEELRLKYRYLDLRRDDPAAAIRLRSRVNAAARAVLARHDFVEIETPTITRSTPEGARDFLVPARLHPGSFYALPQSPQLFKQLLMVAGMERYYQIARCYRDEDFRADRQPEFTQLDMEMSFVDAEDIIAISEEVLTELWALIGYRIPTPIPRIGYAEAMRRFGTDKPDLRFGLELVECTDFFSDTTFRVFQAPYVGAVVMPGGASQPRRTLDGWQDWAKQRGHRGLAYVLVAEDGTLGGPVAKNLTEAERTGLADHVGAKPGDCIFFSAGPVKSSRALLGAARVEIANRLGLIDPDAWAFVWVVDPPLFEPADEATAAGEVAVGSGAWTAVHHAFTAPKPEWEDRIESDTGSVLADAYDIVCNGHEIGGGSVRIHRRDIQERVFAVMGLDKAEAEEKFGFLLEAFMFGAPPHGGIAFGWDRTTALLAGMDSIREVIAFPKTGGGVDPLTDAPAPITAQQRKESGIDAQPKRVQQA
# [2] = target: Shiga toxin 2 (Escherichia coli O157:H7) (UniProt P09385+P09386); assay: E. coli 0.157:H7 Shiga Toxin SOP - stx2 screening assay; format: functional; design: scale not given: direction of the effect not stated beside the values; settings: 30 µM
SMILES,Percent Effect [1] [%],Percent Effect [2] [%]
O=C(C1CCOCC1)N1C[C@@H]2[C@@H](C1)OCC(=O)N2Cc1ccncc1,-2.99,-3.94
Cc1cc(-c2cnn(CCNC(=O)c3cccnc3)c2C2CC2)on1,0.491,-2.62
N#Cc1ccccc1OCCN1CCCC1Cn1cccn1 (centres undefined),-0.558,2.91
CCC(=O)N1CCC2(COCc3c(C)nc(N(C)C)nc32)C1 (centres undefined),6.18,-30.5
CCN(C)c1ncnc2c1CCN(C(=O)c1ccno1)CC2,7.02,-5.46
O=C(c1nc(=O)[nH][nH]1)N1CCCC(c2cc(C(F)(F)F)[nH]n2)C1 (centres undefined),-1.69,-21.8
c1cnn(CC2CN(Cc3noc(C4CC4)n3)CCO2)c1 (centres undefined),0.485,5.97
CNc1cncc(C2CCCN2C(=O)c2ccc3oc(C)cc3c2)n1 (centres undefined),0.779,-4.12
COCc1noc(-c2ccc(N3CCCCC3CO)nc2)n1 (centres undefined),-2.46,-5
CCNc1cc2c(nn1)CCN(C(=O)c1ccc(CNC(C)=O)o1)C2,5.42,-44.4
CC(C)(C)SCCCC(=O)N1CCC(Nc2cccnn2)CC1,-1.23,-5.49
CCC1CN(C(=O)Nc2cnc3c(cnn3C(C)C)c2)CCO1 (centres undefined),0.932,13.4
COc1ccccc1CC1CCCN(CCC#N)C1 (centres undefined),-3.31,32.8
CCn1cc(NC(=O)NCc2ccc3c(c2)OCCO3)cn1,1.48,-43.3
COc1ccc(-c2ccnc3c2C(=O)CCC3)cc1,-5.43,-32.1
Cc1cc(N2CCCCCC2)n2nc(C)c(C)c2n1,0.167,19.6
CN1CCN(Cc2ccccc2CNC(=O)c2ccc(Br)cc2F)CC1,2.64,-9.7
